Measurements taken from PubChem BioAssay (NCI).
Values joined by “and” are separate entries in the source; they are usually repeats but may differ in a detail not shown here. Equal values may be shown once. This is part of a sample that, as a whole, favours compounds with a hit. Of some 83,000 tested, about 20% had one in any assay.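 The test compound was applied at a single concentration to cells in 96-well plates for 48 hours, and percent growth was recorded.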 Active and inactive are the calls of the source. The calls were made as follows: active = growth percent below 10; inactive = the rest.

system: HL-60(TB) leukemia; assay: NCI-60 one-dose screen, 48 h (100 = growth as untreated, 0 = no growth, -100 = all killed); details: 10 µM unless noted

Compound	growth
Cn1c2ccccc2c2nn(C(=O)c3ccccc3)c(=O)nc21	110% (inactive)
Cc1ccc2[nH]c(=O)cc(-n3nncc3Cn3c4ccccc4c4ccccc43)c2c1	107% (inactive)
Cc1nn(-c2ccccc2)c(N2CCOCC2)c1/C=N/N=c1\sc2ccccc2n1C	67.2% (inactive)
O=C(/C=C/c1cccc2ccccc12)Nc1ncc(Cc2ccccc2)s1	-11% (active)
Cc1c(C(=O)NO)sc2ncnc(Nc3ccc(NC(=S)Nc4ccccc4)cc3)c12	103% (inactive)
CCN(CC)CCCC(C)Nc1nc(-c2ccc(OC)cc2)nc2cc(Cl)ccc12 (centres undefined)	51.8% (inactive)
CC(C)Cc1ccc(C(C)C(=O)NCc2c[nH]c3ccc(Cl)cc23)cc1 (centres undefined)	87.6% (inactive)
COc1cc2nc(-c3ccc(C(F)(F)F)cc3)cc(OCCCN3CCC(O)CC3)c2cc1OC	27.3% (inactive)
COc1ccc(/C=C2/SC(=Nc3c(C)nn(-c4ccccc4)c3N)NC2=O)cc1	16.6% (inactive)
CCc1c(C(=O)N[C@@H]2c3cc(Cl)ccc3CC[C@@H]2O)[nH]c(C)c1C(C)=O	103% (inactive)
CC(=O)NCC(=O)N1[C@@H]2CC[C@H]1c1ccc(Nc3ncc(C(F)(F)F)c(NC4CCC4)n3)cc12	11.8% [2.5 µM] (inactive)
COC(=O)CCCCCCN=Cc1c(O)c(O)c(C(C)C)c2cc(C)c(-c3c(C)cc4c(C(C)C)c(O)c(O)c(C=NCCCCCCC(=O)OC)c4c3O)c(O)c12	16.6% (inactive)
Nn1c(Nc2ccc(S(=O)(=O)Nc3ncccn3)cc2)nnc(/C=C/c2c(O)ccc3ccccc23)c1=O	86.1% (inactive)
O=C(Nn1c2c(sc1=NCc1ccccc1)C(=O)c1ccccc1C2=O)c1cc2ccc1CCc1ccc(cc1)CC2	27% (inactive)
O=C(Nc1cc(Cl)ccc1O)c1ccc(Nc2ccnc(C(F)(F)F)c2)cc1	-11% (active)
CCN1CCN(c2cc(C)nc(N(CCCNc3ccnc4cc(Cl)ccc34)Cc3cccs3)n2)CC1	-50.3% (active)
O=C1OC(C(O)C(O)CO)C(O)=C1O (centres undefined)	114% (inactive) and 104% (inactive)
Cc1nn(-c2ccccc2)c2nc3nc4c(c(N)c3c(-c3ccc(Cl)cc3)c12)CCCC4	104% (inactive)
CC(CCc1ccc(Cl)c(Cl)c1)NCc1ccc(C(C)(C)C)cc1 (centres undefined)	46.2% (inactive)
Cc1nn(-c2nc3ccccc3[nH]2)c2c1C(c1ccc(OCc3ccc(F)cc3)cc1)CC(=O)N2 (centres undefined)	75.8% (inactive)

Compound	growth
COc1cc(C2CC(c3ccccc3)=NN2C=O)ccc1Oc1ccnc2cc(Cl)ccc12 (centres undefined)	33.5% (inactive)
C=CCn1c(SCC(=O)NCc2cc(C)c(O)c(C)c2)nc2ccc(Cl)cc2c1=O	94.4% (inactive)
COc1ccc(C(=O)Nc2ncc(Cc3ccc(F)cc3)s2)cc1	-2.26% (active)
Cc1oc2c(C(=O)N/N=C\c3ccc(O)cc3O)c[nH]c2c1C	-9.06% (active)
O=C1NC(=S)S/C1=C\c1cc(Br)ccc1O	83.9% (inactive)
O=C1CNC(c2ccccc2)C(c2ccccc2)N1 (centres undefined)	106% (inactive)
COc1ccc(/C=C2/C(=O)NC(SCC(=O)N3CCN(c4cc5c(cc4F)c(=O)c(C(=O)O)cn5C4CC4)CC3)=NC2N)cc1OC (centres undefined)	104% (inactive)
COC(=O)c1cc(-c2ccc(OC)cc2)[nH]c1N/N=C/c1c(Cl)cccc1Cl	-44.9% (active)
ClC1(Cl)C2CCCCCCC21 (centres undefined)	106% (inactive)
CC(C)(C)CC(C)(C)c1ccc(OCCOCCSC(=N)N)cc1	-51.7% (active)
O=c1c2cc(F)ccc2sc2c(Nc3ccncc3)nc3ccccc3c12	6.35% (active)
COc1ccc(-c2ccc(NC(=O)Nc3cccc(C(F)(F)F)c3)c(C)n2)cc1	49.7% (inactive)
CN(C)c1ccc2nc3ccc(=[N+](C)C)cc-3sc2c1	0.249% (active) and -38.6% (active) and 19.8% (inactive)
O=[N+]([O-])c1ccc(C2N(Cc3ccc(Cl)cc3)CCN2Cc2ccc(Cl)cc2)cc1	86.9% (inactive)
O=C(N=Nc1c(O)[nH]c2ccc(F)cc12)c1cc2ccccc2[nH]1	79.3% (inactive)
O=C1Nc2ccc(C(=O)O)c(O)c2C1=O	99.8% (inactive)
Cn1c(=O)n(-c2ccc(C(C)(C)C#N)cc2)c2c3cc(-c4cnc5ccccc5c4)ccc3ncc21	10.3% (inactive) and -11.9% (active)
CN1C(=O)N(C)C2Nn3c(s/c(=C\c4ccc(C(F)(F)F)cc4)c3=O)=NC21 (centres undefined)	98.9% (inactive)
CC(=O)Oc1cc(C(C)C)c(OCCN(C)C)cc1C	131% (inactive)
